In the supplement of paper PMC10338343:
± gives the standard deviation.

How the values were obtained:
[1] = tested on: MILI (PIWIL2) piRISC loaded with L1MC piRNA (26 nt); experiment: pre-steady-state target cleavage rate (min^-1); guide: L1MC piRNA 5'p-UAACUAAAUACUAUGCAAGCUGUAGG; higher = faster piRNA-guided slicing of the target
Method in brief: (§1)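 In Cleave-'n-Seq, a transcribed, DNA-blocked target RNA library (0.1 nM) was combined with 1 nM active affinity-purified piRISC bearing one synthetic guide, with or without 500 nM GTSF1 partner protein. Reactions ran in HEPES–potassium acetate buffer at 33 °C for 0–8 or 0–960 min. Uncleaved targets were sequenced and normalised to depth and to weakly complementary targets, three trials were pooled, and k3 was capped at 0.0001 min^-1. The pre-steady-state cleavage rate was obtained by fitting a burst-and-steady-state model.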

[2] = tested on: EfPiwi piRISC loaded with L1MC piRNA (26 nt); experiment: pre-steady-state target cleavage rate (min^-1); auxiliary factor: 500 nM Ephydatia muelleri Gtsf1; guide: L1MC piRNA 5'p-UAACUAAAUACUAUGCAAGCUGUAGG; MIWI and MILI are mouse PIWI proteins and EfPiwi is from a freshwater sponge; tags in brackets are library labels; higher = faster piRNA-guided slicing of the target
Method in brief: as §1

[3] = auxiliary factor: 500 nM mouse GTSF1
[4] = auxiliary factor: none (no GTSF1)

| Sequence | pre-steady-state target cleavage rate [1, 3] | pre-steady-state target cleavage rate [1, 4] | pre-steady-state target cleavage rate [2] |
| --- | --- | --- | --- |
| UCCUGGAUGUGCUUGCAUUGUAUUUAGUUA | 0.0666 ± 0.013 | 0.00523 ± 0.0031 | 0.00484 ± 0.0027 |
| UCCUGGAUGAGCUUGCAUAGUAUUAUAGUUA | 0.185 ± 0.022 | 0.00494 ± 0.0026 | 0.0159 ± 0.0056 |
| UCCUGGUACAGCUUGCAAAGUAUUUAGUUA | 0.11 ± 0.013 | 0.00987 ± 0.0024 | 0.0101 ± 0.0035 |
| UCCUGGAUCAGCUUGCAAAGUAUUAAGUUA | 0.119 ± 0.011 | 0.00698 ± 0.0025 | 0.00373 ± 0.0026 |
| UCCUGGAUCUGCUUGCAUAGUAUAUAGUUA | 0.191 ± 0.019 | 0.00587 ± 0.0024 | 0.0643 ± 0.018 |
| UCCUGGUACGCUUGCAUAGUAUUUAGUUA | 0.222 ± 0.034 | 0.0143 ± 0.0047 | 0.00582 ± 0.0027 |
| UCCUGGUACUGCUUGCAUAGUAAUUAGUUA | 0.169 ± 0.031 | 0.00575 ± 0.0025 | 0.114 ± 0.043 |
| UCCUGGAACAGCUUGCAUAGUAUUUAGUGA | 0.229 ± 0.027 | 0.00433 ± 0.0025 | 0.00437 ± 0.002 |
| UCCUGGUAGAGCUUGCAUAGUAUUUAGUAA | 0.206 ± 0.013 | 0.0096 ± 0.0028 | 0.00742 ± 0.0038 |
| UCCUCCUACAGCAUGCAUAGUAUUUAGUUA | 0.316 ± 0.021 | 0.0117 ± 0.0029 | 0.0743 ± 0.019 |
| UCCUGCUUCAGCUUGCAUAGUAUUUAGUUA | 0.312 ± 0.019 | 0.0109 ± 0.0023 | 0.103 ± 0.025 |
| UCCUGGAUCAGCUUGCAAAGUAUUUAGUAA | 0.12 ± 0.0069 | 0.00426 ± 0.0026 | 0.00607 ± 0.0027 |
| UCCUGGAACAGCUUGCUUAGUAUUUUGUUA | 0.167 ± 0.025 | 0.00339 ± 0.0024 | 0.00494 ± 0.0028 |
| UCCUGCUACAGCUAGCAUAGUAUUUAGUUA | 0.354 ± 0.027 | 0.00624 ± 0.0029 | 0.0287 ± 0.0081 |
| UCCUGCUACAGUUUGCAUAGUAUUUAGUUA | 0.296 ± 0.015 | 0.0106 ± 0.0023 | 0.0365 ± 0.011 |
| UCCUGGAACAGCUUGGUUAGUAUUUAGUUA | 0.213 ± 0.02 | 0.0126 ± 0.0037 | 0.0135 ± 0.005 |
| UCCUCCAUGAGCUUGCAUAGUAUUUAGUUA | 0.279 ± 0.016 | 0.00711 ± 0.0021 | 0.0146 ± 0.004 |
| UCCUGGAUCAGCUUGCAUAGUAUUUAGGUUA | 0.271 ± 0.027 | 0.00531 ± 0.0025 | 0.00516 ± 0.0024 |
| UCCUGGAUCAGGUUGCAUAGAAUUUAGUUA | 0.0266 ± 0.0065 | 0.00431 ± 0.0021 | 0.00305 ± 0.0023 |
| UCCUGGAUGUGGAUGCAUAGUAUUUAGUUA | 0.092 ± 0.012 | 0.00877 ± 0.0027 | 0.00943 ± 0.0037 |
| UCCUCCUACAGCUUGCAUAGUAUUUAGGUUA | 0.251 ± 0.045 | 0.00312 ± 0.0031 | 0.00552 ± 0.0017 |
| UCCUGCUACUGCUUGCAUAGUAUUUUGUUA | 0.138 ± 0.024 | 0.00318 ± 0.0029 | 0.0061 ± 0.0024 |
| UCCUCCUAGAGCUUGCUUAGUAUUUAGUUA | 0.261 ± 0.014 | 0.00563 ± 0.0022 | 0.0217 ± 0.0064 |

| Sequence | pre-steady-state target cleavage rate [1, 3] | pre-steady-state target cleavage rate [1, 4] | pre-steady-state target cleavage rate [2] |
| --- | --- | --- | --- |
| UCCUGGAACACGUUGCAUAGUAUUUAGUUA | 0.193 ± 0.014 | 0.01 ± 0.0027 | 0.0172 ± 0.0053 |
| UCCUCCUAGACCUUGCAUAGUAUUUAGUUA | 0.237 ± 0.024 | 0.00751 ± 0.0025 | 0.141 ± 0.041 |
| UCCUGGAUGUGCUUGCAUGGUAUUUAGUUA | 0.086 ± 0.014 | 0.0124 ± 0.0032 | 0.0043 ± 0.0042 |
| UCCUGGUACAGCUUGCAUAGUAUUUAGUUA [g2:g24:cont:t1A] | 0.277 ± 0.018 | 0.0215 ± 0.0056 | 0.0865 ± 0.024 |
| UCCUGGAUGUGCUUGCAUAGUAUAUUAGUUA | 0.111 ± 0.016 | 0.00381 ± 0.0027 | 0.0043 ± 0.0034 |
| UCCUGGAAGAGCUUGGAUAGUAUUUAGUUA | 0.178 ± 0.0086 | 0.00531 ± 0.0023 | 0.00392 ± 0.0027 |
| UCCUGGUACAGCUUGCAUAGUAUUUAGUGUA | 0.143 ± 0.021 | 0.00896 ± 0.0033 | 0.00435 ± 0.0027 |
| UCCUGCUACAGCUUGCAAGUAUUUAGUUA | 0.138 ± 0.017 | 0.00374 ± 0.0027 | 0.00614 ± 0.0027 |
| UCCUGGAUGAGUCUUGCAUAGUAUUUAGUUA | 0.105 ± 0.016 | 0.0093 ± 0.0029 | 0.00527 ± 0.0024 |
| UCCUGGAACAGGUUGCAUACUAUUUAGUUA | 0.0491 ± 0.0087 | 0.00363 ± 0.002 | 0.00367 ± 0.0017 |
| UCCUGCUACAGCUUGCAUAGUAUUUAGUUUA | 0.308 ± 0.018 | 0.0118 ± 0.0032 | 0.0608 ± 0.016 |
| UCCUGGAUGUCGAUGCAUAGUAUUUAGUUA [g2:g17:cont:t1A] | 0.124 ± 0.017 | 0.0067 ± 0.0017 | 0.00648 ± 0.0023 |
| UCCUCCUACUGCUUGCAUAGUAUUAAGUUA | 0.15 ± 0.018 | 0.00292 ± 0.0026 | 0.00682 ± 0.0034 |
| UCCUCCUACAGCUUGUAUAGUAUUUAGUUA | 0.305 ± 0.018 | 0.00822 ± 0.0025 | 0.143 ± 0.033 |
| UCCUGGAACUGCUUGCAAAGUAUUUAGUUA | 0.117 ± 0.01 | 0.00518 ± 0.0021 | 0.0228 ± 0.008 |
| UCCUCGUACAGCUUGCAUAGUUUUUAGUUA | 0.0651 ± 0.008 | 0.00493 ± 0.0018 | 0.0267 ± 0.0072 |
| UCCUGGUACAGCUUGCGUAGUAUUUAGUUA | 0.219 ± 0.021 | 0.014 ± 0.004 | 0.0273 ± 0.0095 |
| UCCUGGUAGAGGUUGCAUAGUAUUUAGUUA | 0.185 ± 0.024 | 0.0103 ± 0.0031 | 0.00483 ± 0.0034 |
| UCCUCGAACAGCUUGCAUAGUAUUUAGUAA | 0.242 ± 0.015 | 0.00453 ± 0.0022 | 0.0173 ± 0.0064 |
| UCCUGGUAGAGCUUGGAUAGUAUUUAGUUA | 0.15 ± 0.0091 | 0.00624 ± 0.0029 | 0.004 ± 0.0023 |
| UCCUGGAUCAGCUUGCAUAGUAUUUAGUUUA | 0.358 ± 0.025 | 0.00718 ± 0.0026 | 0.0394 ± 0.011 |
| UCCUGGAUGAGAUUGCAUAGUAUUUAGUUA | 0.153 ± 0.014 | 0.011 ± 0.0024 | 0.00463 ± 0.0025 |
| UCCUGCUACAGCUUGCAAAGUAUUUAGUAA | 0.121 ± 0.021 | 0.00272 ± 0.0025 | 0.00434 ± 0.0016 |
